The source of these data is PubChem BioAssay AID1508600 (Functional Genomics Laboratory (NCATS/FGL), 2020).

About 3,700 (7%) of roughly 53,000 sequences were called active. The sample as a whole holds a higher share of actives than the screen did. Values without a mark were called inactive.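 How the source made its calls: active means gene knockdowns whose robust z-score for IL-1 alpha signal is at least 2 or at most -2, so actives lie on both sides; inactive means the rest.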

This test in a line: Components of the Cytosolic LPS Sensing Pathway: Gene Identification via Genome-wide siRNA Screen.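 Further: robust z of the log signal after scaling to non-targeting control siRNA wells of the plate.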 Particulars: RAW264.7 macrophages, IL-1a HTRF, actives lie on both sides, screened at 100 nM (by protocol), cells primed 5 h with Pam3CSK4 first. In outline: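 Mouse macrophage line RAW264.7 is transfected with siRNA (100 nM final), grown 48h, primed with TLR ligand Pam3CSK4 5 h and given intracellular LipidA 24 h. IL-1a in supernatant is read by HTRF and viability by luminescence.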
For orientation: Time-resolved FRET reads energy transfer from a long-lived donor to a nearby acceptor.
For the sequence GGGCAUAGACAGUACCAGUTT against Clec2m, the z-score is -2.04 (active).

Turning to GGCAGAAGAGUGGUACUUUTT against Fyn, the z-score was -1.63.

Take GGACCACGCAAAAGAAUAUTT against Mtss1: the z-score was 0.0212.

CCUUUUAGGGAAAUUUGCATT against Mcm9: the z-score was 0.651.

For the sequence AUGCGUCCUUCACCAACGATT against Tmem158, the z-score is -3.28 (active).

Regarding GGAAAGUGCAUCAUAGACATT against Thrb, the z-score is 0.153.

Consider GGAGGACUAGUUGUGACUUTT against Aldh1a1, for which the z-score is -0.384.

With GGACAUUUUUCAUUUGUGATT against Zfhx4, the z-score is 1.28.

As for GCCUGGUUAAGGCAUGAUATT against Gm4884, the z-score was 2.63 (active).

Turning to GCAGGGAGGCAUCUUCUUUTT against Olfr3, the z-score is -0.22.

With GGUAAUACAACUGAGAACUTT against Zfp2, the z-score was 0.39.

GGCAAUCAUUGGACUAUACTT against Nckap1: the z-score was -2.81 (active).

For the sequence GCUUUGUUUGAAAAUGCGATT against Nrde2, the z-score is -0.66.

As for GCCUUGGACAAAAACACUATT against Ryk, the z-score was -0.917.

As to GUCAUCUUGUUCCAUCUGATT against Olfr1269, the z-score is -1.12.

On to GGAACUGCCCAGUUCUUAATT against Ppan, for which the z-score is 0.424.

GGAGUUUGAUCAGAUCCUATT against Asf1b: the z-score was 1.74.

In the case of GGUUAUUAAGGAUAAACUGTT against Cops5, the z-score is 2.28 (active).

Turning to GGUUUUCUCGCUCAGACCATT against Wt1, the z-score was 0.352.

Consider GGUUCGAGUCUCUUACUCUTT against Pou4f3, for which the z-score was -0.574.

As for GGAAAGCUCUUUGUGUCGGTT against Gramd3, the z-score is -0.476.

In the case of CGCAUACAUCAGGUCACUATT against Katnb1, the z-score was -0.74.

In the case of CCAAAGCCUGAAAUGGUGGTT against Cxcr4, the z-score is -2.36 (active).

With GGUCAGAAGAGAUCAAAAGTT against Ttc23, the z-score is -0.0386.

Consider GCCCAUUUUAGUAAACGAATT against Dspp, for which the z-score is 1.87.

As to GGAGAAGAAAGCAAAAACCTT against Ing1, the z-score is -2.11 (active).

For GAUGAAGAAGAGCAGGCUCTT against Gm5168, the z-score was 1.18.

For the sequence CGUGCCAAUUGAAAAAAACTT against Prkn, the z-score was 1.23.

On to GGACCCAUGAGGUUAACUUTT against Tbc1d22a, for which the z-score was 0.922.

Take GGAGAAUGACUACUAUACUTT against Stt3a: the z-score was -0.127.

For GCACGUACCUGAUAGUCCUTT against Daglb, the z-score is -0.976.

GGCUGCCUAUCCCUAAACUTT against Cpt2: the z-score is -0.625.

In the case of GGUCAUGUUUCUCUCCCAATT against Veph1, the z-score is -2.11 (active).

For CGUGUUUGAUCACUACUCUTT against Tnfaip8l2, the z-score is -0.593.

Regarding GGACCAAAUCCUCUGAUUCTT against Bud13, the z-score was 2.74 (active).

GGCCAAUCUCACCUGGACATT against Man2b1: the z-score is -0.421.

With GGACUUCAUGGCUAGUUUCTT against B4galt4, the z-score was -0.14.

As for GGAAUUUUAUGCCAAGAAUTT against Hip1r, the z-score was -3.89 (active).

For CCGUUAGAGCUGUUAUUUUTT against Olfr556, the z-score was 0.959.

For CGCAGGACGAUUAUGACGUTT against Pcdhb12, the z-score is 0.753.

Turning to GGUAUCAUUUACUUUGAACTT against Gtf2f2, the z-score was -0.0825.

In the case of CGACCACAUUAUUGGGUUUTT against Senp8, the z-score was 2.62 (active).

For the sequence GGAUAUUUAUUGUAUCCCATT against Col8a1, the z-score was -0.918.

On to CCUUUCUUGUGUUUACAGGTT against P2ry6, for which the z-score was -0.347.

Regarding GCUACCAGGAUAGCGAAACTT against P2rx2, the z-score was 0.826.

In the case of GGAUAUGCACUGUUUUCAATT against Nudt16, the z-score was 2.28 (active).

In the case of GGAGAAGAAACGGAAAUGATT against Jagn1, the z-score is -1.98.

Take GGAUAUGAAACAAUAACAGTT against Arid5b: the z-score is -0.349.

GGCAACAGUGCAUUCAAGUTT against Nptx2: the z-score is 3.39 (active).

With GGUGUAGAAUAGGACAAAUTT against Ntsr2, the z-score is 0.43.

For UACUUAGGCCCUUGAGCAUTT against Timm10, the z-score is 0.725.

Take GGCCGAAGAAUUCAUCUUUTT against Pomgnt2: the z-score is -0.339.

For GGUUAAGAGCGUACGUUUUTT against Tmem204, the z-score is 1.46.

As for CCUUCUAAAUACUGAUUUGTT against Ugt2b38, the z-score is 0.699.

On to GGCUUCAGCAAAGACAAUGTT against Ache, for which the z-score is -1.07.

In the case of GCUGAGAGUGAACCGAUGUTT against Dyrk4, the z-score is 1.54.

For GGAGGACAAUGAGGACGAUTT against Chrac1, the z-score is 2.1 (active).

CGUAUUAACGACAUAAGAGTT against Nckap1: the z-score is -0.169.

On to GGAGAGGAAUCAAGUGGUGTT against Lig1, for which the z-score was -1.04.

As to UGUGGUGAACCCAAUGCACTT against Klk1b22, the z-score is -3.28 (active).

Turning to GGGAGAUAAAAAGUUAAGGTT against Bclaf1, the z-score is 1.38.

As to GGUGGUUCUGGUGUACAGUTT against Nxf1, the z-score was -1.98.

In the case of CCUAAACUCAGUGCCUCAGTT against Mrps36, the z-score is 0.579.

Consider AUCUCUCGGUGGUGGACUGTT against Olfr1474, for which the z-score is 0.583.

For the sequence GGUUACUAUGGAGACCUGGTT against Mia, the z-score was 0.429.

Take GCAACUCAGCUGUUGUGAGTT against Ifitm2: the z-score was 2.99 (active).

For CGGCAUUCAGAUUGUCUCUTT against Nup210, the z-score was -1.22.

As for GCUUGUGCCGGAUAAAGGUTT against Gng3, the z-score was -0.748.

In the case of GGAAAGGUCAAGAGAAUUUTT against Strn3, the z-score is -1.16.

As for GGCAGCGAUUGACAAAAUGTT against Eefsec, the z-score is -0.756.

In the case of GGAUUAGAGAAAUAGGGCUTT against Apol10a, the z-score is -2.09 (active).

Regarding GGUCGACAGUUAAAAUGAUTT against Bpifc, the z-score was -0.431.

In the case of GCUAAGCACAAUGUGUACATT against Dus4l, the z-score is -0.633.

For the sequence “GGUCUUCUUCUUCAAAGCUTT against Mrpl46”, the z-score was -1.27.

With GGGACAGUUAGUCAGUAAGTT against Pus7l, the z-score was 0.196.

Take GGAAAGAUCUACGAGAUCUTT against Unc5a: the z-score was 1.04.

Regarding GUGCAGAUAUCUUUAGCAATT against Olfr159, the z-score was -0.958.

As to GCGAAAAAGAUCGUCCUUGTT against Polr3a, the z-score was -0.444.

On to GAAAUGCAAGACUCUGCACTT against 1700020L24Rik, for which the z-score was -2.66 (active).

Take GCAGGAUAUGUAAAGGUUUTT against Gimap3: the z-score was -0.924.

For the sequence CCAAGGUAUGAAGAUAUUUTT against Rfpl4, the z-score is 0.575.

As to GGAAACUGUUGAAUCUUGUTT against Smad5, the z-score is 1.42.

Regarding GGAGAUUUAAACAGCUAGGTT against Gmip, the z-score is -0.418.

Take GGAUCUGUCUACUUUUCCUTT against Hikeshi: the z-score was 0.777.

Turning to GGUUCUGAUAGCUCAAGAGTT against Polr2b, the z-score was -1.96.

Consider “CGGUACAAAUGAUUUCUGATT against Pcolce2”, for which the z-score was 2.04 (active).

Take CCAGUAUUUGAGAAUUCUGTT against Gm4788: the z-score is -0.763.

Take GCCUUCUUGAACUGAAAGATT against Spc24: the z-score was -2.04 (active).

For GGCAUAUAUACAUGCCUGCTT against Vmn1r215, the z-score was 0.833.

Consider GCUAUGUGAAUUUGUAUGATT against Parp11, for which the z-score is 0.398.

For the sequence CGCCAAUAUGGCCAUUGACTT against Ikzf2, the z-score was -0.304.

In the case of CCACUAUGUUCUCUGGAUATT against Llgl1, the z-score is -0.218.

For GGCCGGUUAGCUAAUCAGATT against Armc10, the z-score was 2.03 (active).

Turning to GGUGAGGAGGAAAUCCUGCTT against Rdh10, the z-score is -1.21.

With GCGUGAACCUCCUUCUUGATT against Ramp3, the z-score is -1.29.

Take GAGACAUCCUCUUCACCAUTT against Olfr495: the z-score is -1.25.

For GGACAAUUGGGCCAAACUGTT against Mpv17, the z-score is 0.103.

With CGAGCAUAAAAGUUAUGUGTT against Chaf1b, the z-score is 1.07.

CCCUGGGCAGUUUGCAUGUTT against Dgcr2: the z-score was 0.815.

Turning to GGUAUGGAUGCUUGAGAAATT against Ccdc77, the z-score was -1.15.

Take GCCGCUAGCAUGGUCUAUUTT against Apoa5: the z-score is 2.51 (active).

For the sequence GGUCAAGGCUGUCAAGUUGTT against Wdr45b, the z-score is -0.13.

GGAACAGUUACUUGAGAGUTT against Zfp786: the z-score was 0.759.

Consider GAAGCAGGCCUGGGAUCUUTT against Vmn1r41, for which the z-score is 2.01 (active).

As to GAUUCAGCAUUAUUUCUGUTT against Olfr980, the z-score is 0.524.

Take CCUUCCCUUAAAUGGAACCTT against Slc9a1: the z-score is 1.63.

GAUAAUGGUCACUAAAUCUTT against Vmn1r4: the z-score is -1.65.

As to CCCUAUAAGCAACUUAUGCTT against Tor1aip1, the z-score was -0.115.
